From PubChem
PNC assembly inh – perinucleolar compartment assembly inhibition. PC3M PTB-GFP, PNC prevalence imaging, 16 h; active compounds read low. activity change (PNC), negative = inhibition, % at 10 µM. 3.1% of 140,000 active. AID 2417;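 active = readout at or below -70, meaning at least 70% loss of cells showing the perinucleolar compartment, a nuclear body marking cancer cells; inconclusive = readout between -30 and a set limit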
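PC3M cells stably expressing PTB-GFP, 750–1000 cells/well, treated 16 h at 37 °C with compound (23 nl of library stock), in duplicate. After paraformaldehyde fixation and Hoechst stain, imaged at 20x; PNC prevalence scored by image analysis.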
HPGD inh – HPGD (human) dehydrogenase inhibition; Potency, µM, actives largely listed as inhibitors; purified HPGD, NADH fluorescence kinetic, PGE2 substrate; AID 894; 4.3% of 150,000 active; P15428; active = well fitted inhibition curve with a large enough effect, not every such curve was filed as active; inconclusive = small, poorly fitted or top-dose-only effect, or another doubt; inactive = no such curve, though single readings can be large or run the other way
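NADH formation kinetics: reaction with 30 uM PGE2 and 1 mM NAD+ (final), 20 nM enzyme, Tris-HCl pH 8 with Tween 20, after 15 min compound preincubation at room temperature. Fluorescence change, last versus first of five reads.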
IMPase Li cell – IMPase inhibition in cells with lithium potentiation. AID 1457. CHO-M1 cells, IP1 TR-FRET (IP-One), carbachol + lithium. Potency, µM (highest dose often 59.4 µM), actives largely listed as inhibitors. 0.35% of 210,000 active;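 note: IP1 builds up when IMPase is blocked and the TR-FRET signal falls; nearly all actives have a fitted effect of over 50% in size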
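Test compounds were applied to CHO-M1 cells previously cultured for 16–30 h at 2000 per well. A small lithium amount accompanied them; after 30 min at 37C, IP1 was quantified by TR-FRET.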
ALDH1A1 inh – inhibitors of human aldehyde dehydrogenase 1A1; Potency, µM (highest dose often 75.3 µM), actives largely listed as inhibitors; P00352; Purified ALDH1A1, NADH fluorescence, propionaldehyde substrate; 7.3% of 220,000 active; active = well fitted inhibition curve with a large enough effect, not every such curve was filed as active; inconclusive = small, poorly fitted or top-dose-only effect, or another doubt; inactive = no such curve, though single readings can be large or run the other way
IMPase inh – membrane-permeable compound that blocks inositol monophosphatase | CHO-M1 cells, IP1 accumulation, HTRF TR-FRET ratio | 120,000 tested, under 10 active | inhibition (IP1 accumulation), % at 46.1 µM | AID 901; active = well fitted curve in the direction sought with a large enough effect in the signal ratio, not every such curve was filed as active; inconclusive = small, poorly fitted or top-dose-only effect, or a change in a side signal; inactive = no such curve, though single readings can be large or run the other way; the % refers to the signal ratio;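 note: cells stimulated with carbachol in lithium chloride buffer; higher means more IMPase inhibition seen as more IP1 and lower FRET ratio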
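Cellular IMPase inhibition is scored as a rise in cytosolic IP1, detected by competitive TR-FRET between d2-labelled IP1 and a europium anti-IP1 antibody. M1-expressing CHO cells were stimulated with carbachol for 30 min at 37C, with lithium (50 mM LiCl) present in the buffer.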
ALOX12 inhib – blocks human 12-lipoxygenase activity; P18054; purified 12-hLO, xylenol orange hydroperoxide absorbance; Potency, µM (doses to about 57.1 µM), most hits filed as inhibitors; 0.12% of 150,000 active; AID 1452; note: nearly all actives have a fitted effect of over 55% in size
Target sequence (P18054 whole entry, looked up): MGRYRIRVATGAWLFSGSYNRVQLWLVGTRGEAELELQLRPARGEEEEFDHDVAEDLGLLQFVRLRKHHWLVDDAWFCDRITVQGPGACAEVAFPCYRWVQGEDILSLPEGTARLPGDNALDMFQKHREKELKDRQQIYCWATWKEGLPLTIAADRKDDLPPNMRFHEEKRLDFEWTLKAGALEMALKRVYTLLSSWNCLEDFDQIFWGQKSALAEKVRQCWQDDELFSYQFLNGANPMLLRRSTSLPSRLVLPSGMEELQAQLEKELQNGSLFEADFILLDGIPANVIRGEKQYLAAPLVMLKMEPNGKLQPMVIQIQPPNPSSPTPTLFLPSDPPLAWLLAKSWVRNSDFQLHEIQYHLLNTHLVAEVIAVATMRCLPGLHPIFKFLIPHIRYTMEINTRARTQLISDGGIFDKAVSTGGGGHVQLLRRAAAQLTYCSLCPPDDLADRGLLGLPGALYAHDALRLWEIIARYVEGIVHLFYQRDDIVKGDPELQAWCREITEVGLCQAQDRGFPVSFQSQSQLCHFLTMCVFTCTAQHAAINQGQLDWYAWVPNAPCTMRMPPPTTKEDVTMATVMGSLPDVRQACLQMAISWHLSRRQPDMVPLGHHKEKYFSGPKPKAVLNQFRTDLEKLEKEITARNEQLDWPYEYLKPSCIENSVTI
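Purified human 12hLO (150 nM), preincubated 15 min with compound, then 40 uM arachidonic acid for 30 min, room temperature, Hepes pH 7.0 with 0.01% Triton X-100. Hydroperoxide detected by ferrous iron/xylenol orange; 573/405 nm absorbance ratio gives reaction progress.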
A number is an active result; n = inactive; u = inconclusive; x = not tested or not shown; [ ] = dose if it differs, or a comment. A selection: hits, their analogues and other compounds. The true share with any hit is near 11%. Unless noted, calls come from the whole dose curve; as a rule, active = well fitted curve in the direction sought with a large enough effect; inconclusive = small, poorly fitted or top-dose-only effect, or another doubt; inactive = no such curve, though single readings can be large; an effect the other way counts as inactive or inconclusive.

SMILES | PNC assembly inh | HPGD inh | IMPase Li cell | ALDH1A1 inh | IMPase inh | ALOX12 inhib
Cc1cc(C(=O)CSc2nnc(N)s2)c(C)n1Cc1ccco1 | x | x | n | n | x | x
CCOc1ccc(NCc2nnc(SCc3ccc(Cl)cc3)n2-c2ccccc2)cc1 | n | n | n | 16µM | x | n
Cn1c(CSc2ncccn2)nnc1SCC(=O)N1CCCC1 | x | x | n | n | x | x
CC(=O)c1cccc(N2Cc3ccccc3C2=NC(=O)CCl)c1 | x | x | n | 3.55µM | x | x
CC(C)=NOCc1ccc(-c2cn([C@@H]3COC[C@@H]3O)nn2)cc1 | x | x | x | n[13.5 µM] | x | x
O=C(NCc1cccnc1)c1sc2cc(Cl)ccc2c1Cl | u | u | n | n | n | n
Cc1c(CN(C)C(=O)c2sc3cc(Cl)ccc3c2Cl)cnn1C | n | 20µM | n | u | n | n
NCCCNCCCCNCCCNC(=O)CCc1ccc(O)cc1 | x | n | n | n[13.5 µM] | x | n[0.00818 µM]
CCCCN(C)C(=O)C1CCC(=O)N(c2cc(OC)c(OC)c(OC)c2)C1c1ccc(OC)cc1 (stereo not given) | -100.0 | n | n | n | n | n
O=C(O)c1cc(NS(=O)(=O)c2ccc(N3CCOCC3)c([N+](=O)[O-])c2)cc(C(=O)O)c1 | n | n | n | n | n | n
Cc1ccc(S(=O)(=O)N2CCOCC2)cc1C(=O)c1nccn1C | x | x | n | 19µM | x | x
Cc1nnc(SCc2nc3sc(C(=O)O)c(C)c3c(=O)[nH]2)s1 | x | x | x | 20µM | x | x
Cc1ccc(S(=O)(=O)/N=C2/NC(=O)/C(=C/c3cccnc3)S2)cc1 | n | 20µM | n | n | n | n
O=C(Oc1cccc2c(OC(=O)N3CCCC3)cccc12)N1CCCC1 | -100 | n | n | u | n | n
CCN(/N=C/c1ccc(Cl)cc1)c1cc(=O)n(C)c(=O)[nH]1 | n | 28µM | n | u | n | n
CC(C)(C)[Si](C)(C)c1c2c(nc3ccc(OCc4ccccc4)cc13)-c1cccc(=O)n1C2 | x | u | n | u | x | n
Cc1nn(C)cc1C(C)NCc1c(C(=O)N2CCCCCCC2)nc2ccc(Cl)cn12 (stereo not given) | x | x | n | 3.2µM | x | x
CCN(CC)c1ccc(N=Cc2ccccc2[N+](=O)[O-])cc1 | -99 | n | n | 2µM | x | n
COc1ccc(-c2csc(NC(=O)c3ccc(OCC(=O)N4CCOCC4)c(OC)c3)n2)cc1OC | n | u | n | u | x | n
CCOC(=O)c1sc2ncnc(N3CCN(C(=O)OCC)CC3)c2c1C | n | n | n | n | n | n
CCOC(=O)c1sc(N(Cc2ccccc2)C(=O)CSc2nnc(C3CC3)n2N)nc1C | n | 20µM | n | n | n | n
Cc1c(C)c2c(c(C)c1O)CCC(C)(COc1ccc(Cc3sc(=O)[nH]c3O)cc1)O2 (stereo not given) | x | n | n | n | x | n[0.00818 µM]
COc1cccc(C2CC(c3c(-c4ccccc4)c4cc(Cl)ccc4[nH]c3=O)=NN2S(C)(=O)=O)c1OC (stereo not given) | n | n | n | 5µM | n | n
O=C(NCc1ccccc1)C1=C[C@@H](c2coc3ccccc3c2=O)C[C@@H](OCc2ccc(CO)cc2)O1 | x | x | n | 7.9µM | x | x
c1ccc(-c2nc3ccccc3nc2-c2ccccn2)nc1 | -86 | n | n | n | n | n
SMILES | PNC assembly inh | HPGD inh | IMPase Li cell | ALDH1A1 inh | IMPase inh | ALOX12 inhib
C=CCC(C)(Nc1ccccc1)C(=O)OCC (stereo not given) | x | n | n | n | x | n
CC(=O)CCC(=O)N1CCCC(CNC(=O)c2ccc(-c3ccccc3)cc2)C1 (stereo not given) | x | x | n | n | x | x
CCOc1ccc(-n2c(Cc3cc(=O)[nH]c(=O)[nH]3)nnc2SCC(=O)NC2CCCC2)cc1 | n | n | n | n | n | n
Cc1ccc(S(=O)(=O)NCCCOC(=O)Nc2ccncc2)cc1 | u | n | n | 16µM | n | n
COc1ccc(S(=O)(=O)N2CCC(C(N)=O)(N3CCCCC3)CC2)cc1 | u | n | n | 18µM | n | n
CCSc1sccc1C1C(C#N)=C(N)N(c2cccnc2)C2=C1C(=O)CC(C)(C)C2 (stereo not given) | n | n | n | n | n | n
Cn1cc(Cl)c(C(=O)NNC(=S)NC2CCCCC2)n1 | -109 | n | n | n | x | n
CN1CC2([N+](=O)[O-])CC=C(OCCO)C([N+](=O)[O-])(C1)C2 (stereo not given) | -115 | n | n | n | x | n
O=C1[C@@H]2[C@H]3[C@H](O)[C@H](O)C/C(=N/OCc4ccccc4)[C@H]3CC[C@H]2C(=O)N1c1ccc(F)cc1F | x | x | x | n[13.5 µM] | x | x
CN(C)c1ncc2nc(CCc3ccccc3)c(=O)n(-c3ccccc3)c2n1 | x | u | n | u | x | n
O=C(c1ccccc1C(=O)N1CCN(c2ccccc2)CC1)N1CCN(c2ccccc2)CC1 | n | n | n | u | n | n
CC(=O)Nc1ccc(S(=O)(=O)N2CCN(C(C)CCc3ccccc3)CC2)cc1 (stereo not given) | n | n | n | 32µM | n | n
C=CCn1c(SC(C)C#N)nc2sc(CC)cc2c1=O (stereo not given) | x | x | n | 2µM | x | x
Cc1cc(Nc2ccccc2F)n2ncnc2n1 | u | n | n | n | n | n
CNc1nc(SCc2ccc(C)cc2)nc2c1CCCC2 | n | u | n | 6.31µM | n | n
CC(=O)c1cccc(S(=O)(=O)NC2CCCCCC2)c1 | n | n | n | 10µM | x | n
COc1cccc(-c2ccc3ncnc(NC4CC4)c3c2)c1 | x | x | n | u | x | x
CC(C)=C[C@H]1[C@@H](COC(=O)c2cc3c(cc2Cl)OCO3)C1(C)C | x | n | n | n[13.5 µM] | x | n[11.4 µM]
CC1CCCN(c2ccc(C(=O)Nc3nnc(C4CC4)s3)cc2[N+](=O)[O-])C1 (stereo not given) | u | n | n | 2.8µM | x | n
CCCC[C@H](CC)CN=C(N)NC(N)=NCCCCCCN=C(N)NC(N)=NC[C@@H](CC)CCCC | x | n | n | n | n | n
Oc1ccc(N=Cc2cc(Br)c(N3CCOCC3)o2)cc1 | n | n | n | 8.9µM | x | n
COC(=O)C1=C(C(=O)OC)[C@@H]2N(C)c3ccc(OC)cc3[C@@]23C[C@@H](C(=O)OC)N(S(=O)(=O)c2cccs2)C3=N1 | x | n | n | n[13.5 µM] | x | n[11.4 µM]
COc1ccc(C(CC(=O)NCc2ccccc2)Sc2n[nH]c(-c3ccccc3)n2)cc1 (stereo not given) | n | 7.9µM | n | n | n | n
O=C(COC(=O)c1ccccc1C(=O)c1ccccc1)NCc1ccc(F)cc1 | x | x | n | n | x | x
COc1ccc(OC)c(NC(=O)C(=S)NC2CCCCC2)c1 | x | x | n | 8.91µM | x | x
SMILES | PNC assembly inh | HPGD inh | IMPase Li cell | ALDH1A1 inh | IMPase inh | ALOX12 inhib
Cc1cc2oc(=O)cc(CN3CCOCC3)c2cc1C | u | n | n | n | n | n
NNC(=O)c1ccc(CSc2nc3ccccc3[nH]2)cc1 | x | x | n | 10µM | x | x
O=C(O)c1ccc(NC(=S)NC2CCCCC2)cc1 | n | n | n | n | x | n
CCOC(=O)c1[nH]c2ccc(OC)cc2c1NC(=S)N1CCN(c2ccccc2)CC1 | n | n | n | 25µM | n | n
Cc1ccc(CNC(=O)C2CCC(CNc3nc(=S)[nH]c4ccccc34)CC2)cc1 (stereo not given) | x | x | n | n | x | x
COc1cccc(C(=O)N2c3ccc(C)cc3C(C)(c3ccccc3)CC2(C)C)c1 (stereo not given) | x | x | x | x | n | x
Cc1ccc(CCNS(=O)(=O)c2ccc(C)cc2)cc1 | u | n | n | u | n | n
CC1=C/C(=N/O)C([C@H]2C=C(C)CC(C)(C)[C@@H]2O)C(C)(C)C1 (stereo not given in full) | x | n | n | n[13.5 µM] | x | n[11.4 µM]
